According to PubChem BioAssay AID588342 (National Center for Advancing Translational Sciences (NCATS), 2011):
Hit rate of the full screen: of about 360,000 compounds, about 25,000 (6.9%) were called active. About 9% were inconclusive and are not listed. Calls follow the shape of the dose curve; as a rule, active = well fitted inhibition curve with a large enough effect; inconclusive = small, poorly fitted or top-dose-only effect; inactive = flat fitted curve, though single readings scatter. The entries come from a sample that favours actives as a whole. A call without a number means that no potency is given here.
Also: nearly all actives have a fitted effect of over 55% in size.
Potency is read from the fitted curve at half-maximal effect.

These molecules were tested against Luciferin 4-monooxygenase (Photinus pyralis) (UniProt P08659) (assay: qHTS profiling assay for firefly luciferase inhibitor/activator using purifed enzyme and Km concentrations of substrates (counterscreen for miR-21 project)). Conditions: purified FLuc, luminescence inhibition; series mostly up to 57.5 µM.
Chain of Luciferin 4-monooxygenase (Photinus pyralis) (P08659 whole entry, looked up): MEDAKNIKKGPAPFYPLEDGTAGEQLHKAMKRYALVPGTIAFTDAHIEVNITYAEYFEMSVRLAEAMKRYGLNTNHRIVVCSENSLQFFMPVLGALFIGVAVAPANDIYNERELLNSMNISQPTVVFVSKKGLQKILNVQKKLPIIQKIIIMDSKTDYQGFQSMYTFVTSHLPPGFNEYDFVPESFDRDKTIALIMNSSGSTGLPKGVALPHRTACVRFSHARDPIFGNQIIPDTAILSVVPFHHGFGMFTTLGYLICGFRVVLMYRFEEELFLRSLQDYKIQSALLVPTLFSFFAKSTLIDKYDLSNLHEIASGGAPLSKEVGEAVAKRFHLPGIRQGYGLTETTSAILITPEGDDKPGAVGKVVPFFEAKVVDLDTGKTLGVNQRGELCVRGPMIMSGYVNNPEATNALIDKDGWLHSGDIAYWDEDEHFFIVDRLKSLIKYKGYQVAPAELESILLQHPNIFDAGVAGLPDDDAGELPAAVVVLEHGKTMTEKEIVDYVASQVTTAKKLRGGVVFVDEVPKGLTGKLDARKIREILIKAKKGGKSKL
Outline: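 Purified P. pyralis luciferase, 10 nM final, with Km-level 10 uM D-luciferin and 10 uM ATP in 50 mM Tris acetate pH 7.5, 10 mM Mg acetate, 0.01% Tween-20, 0.05% BSA; 6-point qHTS titration about 60 µM downward; luminescence read.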
COc1ccc(CN(C)C(=O)c2cc(-c3ccc(C)cc3C)nc3ccccc23)c(OC)c1OC was tested, and the Potency was “inactive”. In the case of COc1ccc(-c2cn3c(C)c(C(=O)Nc4cc(C)cc(C)c4)sc3n2)cc1, the Potency was “inactive”. With O=C(Nc1cc(Cl)cc(Cl)c1)c1ccc2c(c1)N(Cc1cccc(Cl)c1)C(=O)c1ccccc1S2=O (stereo not drawn) the Potency was “inactive”. For Cc1ccccc1CN1CCC(CNC(=O)c2c(C)oc3ncnc(N4CCCCC4)c23)CC1, the Potency was “inactive”. With Nc1nonc1-n1nnc(C(=O)N/N=C/c2c[nH]c3ccccc23)c1-c1ccccc1 the Potency was “inactive”. For O=C(Oc1cccc(NC2=NS(=O)(=O)c3ccccc32)c1)c1ccncc1, the Potency was 26.9 µM (active). With O=C(O)C1CCN(C(=O)OCc2ccccc2)CC1 the Potency was 10.7 µM (active). With Cc1ccc(C)c(Cn2c(C)c(CNCc3ccc(F)cc3)c(C(=O)O)c2C)c1 the Potency was “inactive”. With COc1cc(NC(=O)CCn2nc(C)cc2C)cc(OC)c1OC the Potency was “inactive”. For CCOc1ccccc1CNCc1c(C(=O)O)c(C)n(Cc2ccc(C)cc2)c1C, the Potency was “inactive”. For CCCCCc1ccc(-c2ccc(C(=O)O)cc2)nc1, the Potency was 0.675 µM (active). In the case of Nc1ccc(N=Nc2ccccc2Cl)c(N)n1, the Potency was 6.01 µM (active). For CCN(CC)CCN1C(=O)C(=O)/C(=C(/O)c2cnn(-c3ccccc3)c2C)C1c1cccs1 (stereo not drawn), the Potency was 21.3 µM (active). For Cc1noc(C)c1CCC(=O)N1CCCC(CO)(Cc2ccccc2)C1 (stereo not drawn), the Potency was 19 µM (active). In the case of Cc1ccccc1NC(=O)C1CCN(C(=O)NC2CCCCC2)CC1, the Potency was “inactive”. With Cc1ccc(Nc2ncnc3c2cnn3C)c(C)c1 the Potency was “inactive”. In the case of O=C(Nc1ccccc1-c1nc2ccccc2[nH]c1=O)c1cccs1, the Potency was “inactive”. In the case of CCS(=O)(=O)N1Cc2ccccc2CC1C(=O)Nc1ccc(OC)cc1OC (stereo not drawn), the Potency was “inactive”. For CC12C(=O)N(c3ccccc3)C(=O)C1C(c1ccccc1)N1CCCN12 (stereo not drawn), the Potency was “inactive”. With COc1ccc(C/C(C)=N/NC(=O)c2ccncc2)cc1 the Potency was “inactive”. In the case of COC(=O)CSc1nnc(-c2cccnc2)o1, the Potency was “inactive”. With CN(C)c1nc(Nc2ccc(Cl)c(Cl)c2)nc(N(C)C)n1 the Potency was “inactive”. In the case of CCCC(=O)Nc1cc(C(=O)NCc2ccc(OC)cc2)ccc1S(=O)(=O)c1ccc(Cl)cc1, the Potency was “inactive”. For Cc1cc(N=Nc2ccc3ccccc3c2)ccc1O, the Potency was 1.35 µM (active). With Cc1ccc(/C=N/NC(=O)C2=NNC(c3ccccc3)(c3ccccc3)C2)c(O)c1 the Potency was “inactive”. For CC(NC(=O)c1cccc(S(=O)(=O)N2CCc3ccccc3C2)c1)c1ccco1 (stereo not drawn), the Potency was “inactive”. CCOc1cccc(/C=N/NC(=S)NCCN2CCOCC2)c1O was tested, and the Potency was “inactive”. In the case of COc1cc2nc(NCC(C)c3ccccc3)n3nc(-c4ccccc4)nc3c2cc1OC (stereo not drawn), the Potency was “inactive”.
